Reference: PubChem BioAssay AID504852 (Southern Research Specialized Biocontainment Screening …, 2011)
Results with a measured potency or affinity are listed apart. Activity calls are given as the source filed them. No rule for the calls is given here.

Assay: THP-1 cell cytotoxicity, dose response, cytotoxicity control, set 3 (AID 504852)
Details: THP-1 cell viability, cytotoxicity CC50; series mostly up to 100 µM; viability: at the top concentration

Row | SMILES | viability
1 | O=C(CSc1nc2ccccc2c(=O)[nH]1)NC1CCCCC1 | 96.9% (inactive)
2 | CCOC(=O)CSc1nc(C)c(C)c(=O)[nH]1 | 82.9% (inactive)
3 | CN(C)C(=O)CSc1nc2ccccc2c(=O)[nH]1 | 81.7% (inactive)
4 | O=C(CSc1nccc(=O)[nH]1)NC1CCCCC1 | 98.9% (inactive)
5 | Cc1cc(=O)[nH]c(SCC(=O)NC2CCCCC2)n1 | 91.3% (inactive)
6 | CCSc1nc(C)c(C)c(=O)[nH]1 | 90.4% (inactive)
7 | CC(C)NC(=O)CSc1nc2ccccc2c(=O)[nH]1 | 92.5% (inactive)
8 | Cc1[nH]c(=S)[nH]c(=O)c1C | 104% (inactive)
9 | CN1CCC(NC(=O)CSc2nc3ccccc3c(=O)[nH]2)CC1 | 99% (inactive)
10 | COc1cccc(NC(=O)CSc2nc3c(c(=O)[nH]2)CCC3)c1 | 90% (inactive)
11 | Cc1cc(=O)[nH]c(=S)[nH]1 | 86.5% (inactive)
12 | Nc1cc(=O)[nH]c(SCC(=O)NC2CCCCC2)n1 | 95.4% (inactive)
13 | Cc1ccc(NC(=O)CSc2nc3ccccc3c(=O)[nH]2)cc1Cl | 99% (inactive)
14 | Cc1c[nH]c(=S)[nH]c1=O | 120% (inactive)
15 | NC(=O)CSc1nc2ccccc2c(=O)[nH]1 | 92.3% (inactive)
16 | CC(C)CCNC(=O)CSc1nc2c(c(=O)[nH]1)CCC2 | 90% (inactive)

Row | SMILES | viability
17 | O=C(CSc1nc2c(c(=O)[nH]1)CCC2)NC1CCCCC1 | 91.5% (inactive)
18 | Cn1c(SCC(=O)NC2CCCCC2)nc2ccccc2c1=O | 88.7% (inactive)
19 | O=C(CSc1nc2ccccc2c(=O)[nH]1)N1CCOCC1 | 102% (inactive)
20 | Cc1nc(SCC(=O)NCCC(C)C)[nH]c(=O)c1C | 84.9% (inactive)
21 | O=c1[nH]c(=S)[nH]c2ccccc12 | 81% (inactive)
22 | Cc1nc(SCc2ccccc2Cl)[nH]c(=O)c1C | 118% (inactive)
23 | Cc1cnc(SCC(=O)NC2CCCCC2)[nH]c1=O | 110% (inactive)
24 | Cc1nc(SCC(N)=O)[nH]c(=O)c1C | 96.4% (inactive)
25 | O=c1[nH]c(SCc2ccccc2Cl)nc2c1CCCC2 | 93.9% (inactive)
26 | O=C(CSc1ncccn1)NC1CCCCC1 | 88.8% (inactive)
27 | CCC(Sc1nc2ccccc2c(=O)[nH]1)C(=O)Nc1cccc(OC)c1 (stereo unspecified) | 87.8% (inactive)
28 | O=C(CSc1nc2ccccc2c(=O)[nH]1)NC1CCCC1 | 113% (inactive)
29 | CCC(Sc1nc2c(c(=O)[nH]1)CCC2)C(=O)Nc1cccc(OC)c1 (stereo unspecified) | 82.7% (inactive)
30 | COc1ccc(NC(=O)CSc2nc3ccccc3c(=O)[nH]2)cc1 | 80.2% (inactive)
31 | Cc1nc(SCC(=O)NC2CCCC2)[nH]c(=O)c1C | 98.5% (inactive)
